Our source for the activation fold values is PubChem BioAssay AID696 (Sanford-Burnham Center for Chemical Genomics, 2007).

Out of some 96,000 compounds screened, about 1,200 (1.2%) were called active. Cut-off read from the data, not from the text of the source: active = activation fold above about 2; inactive = the rest. The full list was thinned out, with actives kept by preference.

Chain of Alkaline phosphatase, placental type (Homo sapiens) (P05187 whole entry, looked up): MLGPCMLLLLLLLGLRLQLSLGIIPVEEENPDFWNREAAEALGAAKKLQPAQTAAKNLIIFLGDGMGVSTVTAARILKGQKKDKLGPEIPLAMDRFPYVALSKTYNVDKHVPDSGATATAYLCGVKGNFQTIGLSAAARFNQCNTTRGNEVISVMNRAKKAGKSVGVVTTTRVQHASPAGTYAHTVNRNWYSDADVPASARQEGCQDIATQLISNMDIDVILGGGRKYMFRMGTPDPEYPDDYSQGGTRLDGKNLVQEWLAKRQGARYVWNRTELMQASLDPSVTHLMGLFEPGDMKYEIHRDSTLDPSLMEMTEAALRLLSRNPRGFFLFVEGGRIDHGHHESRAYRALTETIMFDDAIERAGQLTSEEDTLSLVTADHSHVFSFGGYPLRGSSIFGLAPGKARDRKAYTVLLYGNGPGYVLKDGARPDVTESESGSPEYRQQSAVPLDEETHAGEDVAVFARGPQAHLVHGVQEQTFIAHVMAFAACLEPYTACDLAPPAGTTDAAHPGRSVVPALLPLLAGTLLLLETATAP

This assay concerns the target Alkaline phosphatase, placental type (Homo sapiens) (UniProt P05187). Put plainly: PLAP enzyme activators, biochemical, luminescence, HTS (AID 696). Conditions: purified PLAP enzyme, luminescent substrate read-out; at 20 µM; stronger effect = higher value.
As to `CCOC(=O)c1c(N)n(CCN2CCOCC2)c2nc3ccccc3nc12`, the activation fold is 1.1 (inactive).

For the compound `COc1cc(Cn2c(N)c(C(=O)NCc3ccco3)c3nc4ccccc4nc32)cc(OC)c1OC`, the activation fold was 2.1 (active).

For the compound `CCOc1ccc(C2SCC(=O)Nc3c2c(C)nn3C2CCOC(C)(C)C2)cc1` (stereo not given), the activation fold is 1.5 (inactive).

As to `Nc1ccc(C(=O)N/N=C2/CN3CCC2CC3)cc1`, the activation fold is 0.9 (inactive).

Consider `CCOC(=O)c1c(N)n(Cc2ccccc2)c2nc3ccccc3nc12`, for which the activation fold was 0.9 (inactive).
